Data on three sequences can be found in paper PMC11006913.

What all share (experiment): PBM; 200 nM protein, PBS
What all share (conditions): dsDNA, one strand shown

For assay [1], the target named is HOXB9 (Homo sapiens, UniProt P17482 171-250, T197M).
The target of assay [2] is HOXA4 (Homo sapiens, UniProt Q00056 201-287, W262R).
Assay [3] has as its target HOXC9 (Homo sapiens, UniProt P31274 178-260, K195R).
The target in another assay is T1, VENTX (Homo sapiens, UniProt O95231 78-163).
T1 sequence: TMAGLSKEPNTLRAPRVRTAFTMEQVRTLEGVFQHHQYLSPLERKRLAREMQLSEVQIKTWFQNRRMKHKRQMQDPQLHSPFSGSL

Assay [4] has as its target HOXA7 (Homo sapiens, UniProt P31268 116-202).
The target of assay [5] is HOXC10 (Homo sapiens, UniProt Q9NYD6 254-340).
HOXC10 (Homo sapiens, UniProt Q9NYD6 254-340), sequence (Q9NYD6 254-340): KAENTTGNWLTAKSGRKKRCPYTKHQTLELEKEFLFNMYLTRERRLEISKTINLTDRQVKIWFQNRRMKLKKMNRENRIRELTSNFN
Assay [6] has as its target HOXB6 (Homo sapiens, UniProt P17509 132-218, K202E).
Assay [7] deals with HOXB9 (Homo sapiens, UniProt P17482 171-250).
HOXB9 (Homo sapiens, UniProt P17482 171-250), sequence (P17482 171-250): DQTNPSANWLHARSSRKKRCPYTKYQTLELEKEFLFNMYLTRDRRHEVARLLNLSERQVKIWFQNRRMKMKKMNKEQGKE
In assay [8] the target is HOXC9 (Homo sapiens, UniProt P31274 178-260).
HOXC9 (Homo sapiens, UniProt P31274 178-260), sequence (P31274 178-260): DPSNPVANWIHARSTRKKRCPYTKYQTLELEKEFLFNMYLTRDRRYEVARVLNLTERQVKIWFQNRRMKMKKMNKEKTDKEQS
Assay [9] concerns the target HOXC9 (Homo sapiens, UniProt P31274 178-260, R193K).
Assay [10] has as its target HOXA4 (Homo sapiens, UniProt Q00056 201-287).
Assay [11] concerns the target HOXC10 (Homo sapiens, UniProt Q9NYD6 254-340, K271E).
The target in another assay is VAX1 (Homo sapiens, UniProt Q5SQQ9 86-172).
VAX1, sequence (Q5SQQ9 86-172): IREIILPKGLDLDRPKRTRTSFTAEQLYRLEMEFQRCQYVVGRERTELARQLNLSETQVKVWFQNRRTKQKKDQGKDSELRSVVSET
For assay [12], the target named is HOXB9 (Homo sapiens, UniProt P17482 171-250, R186Q).
HOXB9 (Homo sapiens, UniProt P17482 171-250, R186Q), sequence (P17482 171-250 R186Q): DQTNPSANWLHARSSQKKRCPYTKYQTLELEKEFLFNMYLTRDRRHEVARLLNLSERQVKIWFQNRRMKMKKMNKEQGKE
The target of assay [13] is HOXC9 (Homo sapiens, UniProt P31274 178-260, R222W).
HOXC9 (Homo sapiens, UniProt P31274 178-260, R222W), sequence (P31274 178-260 R222W): as the sequence (P31274 178-260) above, with R45W counted along it
The target in a further assay is T2, PAX4 (Homo sapiens, UniProt O43316 9-242, R227W).
T2 sequence: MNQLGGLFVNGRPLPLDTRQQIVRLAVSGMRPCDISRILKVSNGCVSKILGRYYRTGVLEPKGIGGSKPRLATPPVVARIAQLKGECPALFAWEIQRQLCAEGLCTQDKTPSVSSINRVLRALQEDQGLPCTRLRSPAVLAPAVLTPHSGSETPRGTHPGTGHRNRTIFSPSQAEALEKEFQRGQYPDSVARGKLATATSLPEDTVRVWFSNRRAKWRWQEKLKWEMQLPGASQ

Assay [14] has as its target HOXA2 (Homo sapiens, UniProt O43364 129-215, Y150S).
Assay [15] concerns the target HOXA7 (Homo sapiens, UniProt P31268 116-202, W177C).
Assay [16] addresses HOXA2 (Homo sapiens, UniProt O43364 129-215).
For assay [17], the target named is HOXB6 (Homo sapiens, UniProt P17509 132-218).
HOXB6 (Homo sapiens, UniProt P17509 132-218), sequence (P17509 132-218): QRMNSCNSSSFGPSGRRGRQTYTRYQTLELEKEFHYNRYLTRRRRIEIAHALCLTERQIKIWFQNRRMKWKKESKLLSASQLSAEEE

HOXA7 (Homo sapiens, UniProt P31268 116-202), sequence (P31268 116-202): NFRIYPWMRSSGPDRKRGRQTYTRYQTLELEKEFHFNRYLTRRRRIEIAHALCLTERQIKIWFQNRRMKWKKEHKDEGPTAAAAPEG
HOXB6 (Homo sapiens, UniProt P17509 132-218, K202E), sequence (P17509 132-218 K202E): as the sequence (P17509 132-218) above, with K71E counted along it
HOXA4 (Homo sapiens, UniProt Q00056 201-287, W262R), sequence (Q00056 201-287 W262R): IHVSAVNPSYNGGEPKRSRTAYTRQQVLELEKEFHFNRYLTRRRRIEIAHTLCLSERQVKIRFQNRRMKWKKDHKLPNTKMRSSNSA
HOXA7 (Homo sapiens, UniProt P31268 116-202, W177C), sequence (P31268 116-202 W177C): as the sequence (P31268 116-202) above, with W62C counted along it
HOXC10 (Homo sapiens, UniProt Q9NYD6 254-340, K271E), sequence (Q9NYD6 254-340 K271E): as the sequence (Q9NYD6 254-340) above, with K18E counted along it
HOXB9 (Homo sapiens, UniProt P17482 171-250, T197M), sequence (P17482 171-250 T197M): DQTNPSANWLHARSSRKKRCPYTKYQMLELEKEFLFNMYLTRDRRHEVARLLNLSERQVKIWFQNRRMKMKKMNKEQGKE
HOXC9 (Homo sapiens, UniProt P31274 178-260, R193K), sequence (P31274 178-260 R193K): as the sequence (P31274 178-260) above, with R16K counted along it
HOXA2 (Homo sapiens, UniProt O43364 129-215), sequence (O43364 129-215): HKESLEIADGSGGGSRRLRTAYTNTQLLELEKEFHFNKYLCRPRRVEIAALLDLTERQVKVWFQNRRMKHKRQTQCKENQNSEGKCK
HOXA2 (Homo sapiens, UniProt O43364 129-215, Y150S), sequence (O43364 129-215 Y150S): as the sequence (O43364 129-215) above, with Y22S counted along it
HOXA4 (Homo sapiens, UniProt Q00056 201-287), sequence (Q00056 201-287): as the sequence (Q00056 201-287 W262R) above, with R62W counted along it
HOXC9 (Homo sapiens, UniProt P31274 178-260, K195R), sequence (P31274 178-260 K195R): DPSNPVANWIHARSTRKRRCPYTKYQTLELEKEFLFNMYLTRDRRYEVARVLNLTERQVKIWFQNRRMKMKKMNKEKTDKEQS

Take GTAATTAC: the binding signal with HOXB9 [1] was 10.6 upbm affinity estimate (log intensity, higher = more binding, comparable within an allelic series); with HOXA4 [2], 10.8 upbm affinity estimate (log intensity, higher = more binding, comparable within an allelic series); with HOXC9 [3] it was 13.1 upbm affinity estimate (log intensity, higher = more binding, comparable within an allelic series); with VENTX it was 12.9 upbm affinity estimate (log intensity, higher = more binding, comparable within an allelic series); in the assay with HOXA7 [4], 12.5 upbm affinity estimate (log intensity, higher = more binding, comparable within an allelic series); in the assay with HOXC10 [5] it was 12.5 upbm affinity estimate (log intensity, higher = more binding, comparable within an allelic series). Moreover, the binding signal is 10.4 upbm affinity estimate (log intensity, higher = more binding, comparable within an allelic series) with HOXB6 [6]; 12.3 upbm affinity estimate (log intensity, higher = more binding, comparable within an allelic series) in the assay with HOXB9 [7]; 13.1 upbm affinity estimate (log intensity, higher = more binding, comparable within an allelic series) in the assay with HOXC9 [8]; 13.2 upbm affinity estimate (log intensity, higher = more binding, comparable within an allelic series) with HOXC9 [9]; 14.3 upbm affinity estimate (log intensity, higher = more binding, comparable within an allelic series) with HOXA4 [10]; 12.6 upbm affinity estimate (log intensity, higher = more binding, comparable within an allelic series) with HOXC10 [11]. In addition, the binding signal in the assay with VAX1 is 13.9 upbm affinity estimate (log intensity, higher = more binding, comparable within an allelic series); with HOXB9 [12], 12.1 upbm affinity estimate (log intensity, higher = more binding, comparable within an allelic series); in the assay with HOXC9 [13], 11 upbm affinity estimate (log intensity, higher = more binding, comparable within an allelic series); with PAX4, 11 upbm affinity estimate (log intensity, higher = more binding, comparable within an allelic series); in the assay with HOXA2 [14] it was 11.2 upbm affinity estimate (log intensity, higher = more binding, comparable within an allelic series); with HOXA7 [15], 9.01 upbm affinity estimate (log intensity, higher = more binding, comparable within an allelic series). The binding signal with HOXA2 [16] was 13.4 upbm affinity estimate (log intensity, higher = more binding, comparable within an allelic series); with HOXB6 [17], 12.8 upbm affinity estimate (log intensity, higher = more binding, comparable within an allelic series).

Turning to GGTAATTA, the binding signal in the assay with HOXB9 [1] is 10.6 upbm affinity estimate (log intensity, higher = more binding, comparable within an allelic series); with HOXA4 [2], 10.9 upbm affinity estimate (log intensity, higher = more binding, comparable within an allelic series); with HOXC9 [3] it was 13.2 upbm affinity estimate (log intensity, higher = more binding, comparable within an allelic series); with VENTX, 13.2 upbm affinity estimate (log intensity, higher = more binding, comparable within an allelic series); in the assay with HOXA7 [4], 12.6 upbm affinity estimate (log intensity, higher = more binding, comparable within an allelic series); in the assay with HOXC10 [5], 12.5 upbm affinity estimate (log intensity, higher = more binding, comparable within an allelic series). Also, the binding signal was 10.4 upbm affinity estimate (log intensity, higher = more binding, comparable within an allelic series) with HOXB6 [6]; 12.3 upbm affinity estimate (log intensity, higher = more binding, comparable within an allelic series) in the assay with HOXB9 [7]; 13.1 upbm affinity estimate (log intensity, higher = more binding, comparable within an allelic series) in the assay with HOXC9 [8]; 13.1 upbm affinity estimate (log intensity, higher = more binding, comparable within an allelic series) with HOXC9 [9]; 14.3 upbm affinity estimate (log intensity, higher = more binding, comparable within an allelic series) with HOXA4 [10]; 12.7 upbm affinity estimate (log intensity, higher = more binding, comparable within an allelic series) in the assay with HOXC10 [11]. The binding signal in the assay with VAX1 was 14.1 upbm affinity estimate (log intensity, higher = more binding, comparable within an allelic series); in the assay with HOXB9 [12], 12.2 upbm affinity estimate (log intensity, higher = more binding, comparable within an allelic series); in the assay with HOXC9 [13], 11 upbm affinity estimate (log intensity, higher = more binding, comparable within an allelic series); with PAX4, 11.1 upbm affinity estimate (log intensity, higher = more binding, comparable within an allelic series); with HOXA2 [14] it was 11 upbm affinity estimate (log intensity, higher = more binding, comparable within an allelic series); in the assay with HOXA7 [15], 9.03 upbm affinity estimate (log intensity, higher = more binding, comparable within an allelic series). Besides, the binding signal in the assay with HOXA2 [16] was 13.4 upbm affinity estimate (log intensity, higher = more binding, comparable within an allelic series); in the assay with HOXB6 [17], 12.9 upbm affinity estimate (log intensity, higher = more binding, comparable within an allelic series).

For the sequence CTAATTAA, the binding signal was 10.2 upbm affinity estimate (log intensity, higher = more binding, comparable within an allelic series) with HOXB9 [1]; 11 upbm affinity estimate (log intensity, higher = more binding, comparable within an allelic series) with HOXA4 [2]; 12.7 upbm affinity estimate (log intensity, higher = more binding, comparable within an allelic series) with HOXC9 [3]; 13.1 upbm affinity estimate (log intensity, higher = more binding, comparable within an allelic series) with VENTX; 11.9 upbm affinity estimate (log intensity, higher = more binding, comparable within an allelic series) with HOXA7 [4]; 12.2 upbm affinity estimate (log intensity, higher = more binding, comparable within an allelic series) with HOXC10 [5]. Besides, the binding signal is 10.1 upbm affinity estimate (log intensity, higher = more binding, comparable within an allelic series) with HOXB6 [6]; 11.8 upbm affinity estimate (log intensity, higher = more binding, comparable within an allelic series) in the assay with HOXB9 [7]; 12.6 upbm affinity estimate (log intensity, higher = more binding, comparable within an allelic series) in the assay with HOXC9 [8]; 12.6 upbm affinity estimate (log intensity, higher = more binding, comparable within an allelic series) in the assay with HOXC9 [9]; 14.2 upbm affinity estimate (log intensity, higher = more binding, comparable within an allelic series) in the assay with HOXA4 [10]; 12.3 upbm affinity estimate (log intensity, higher = more binding, comparable within an allelic series) with HOXC10 [11]. Moreover, the binding signal with VAX1 was 13.7 upbm affinity estimate (log intensity, higher = more binding, comparable within an allelic series); with HOXB9 [12], 11.6 upbm affinity estimate (log intensity, higher = more binding, comparable within an allelic series); with HOXC9 [13], 11.2 upbm affinity estimate (log intensity, higher = more binding, comparable within an allelic series); with PAX4 it was 11.5 upbm affinity estimate (log intensity, higher = more binding, comparable within an allelic series); with HOXA2 [14], 11 upbm affinity estimate (log intensity, higher = more binding, comparable within an allelic series); with HOXA7 [15], 8.82 upbm affinity estimate (log intensity, higher = more binding, comparable within an allelic series). The binding signal with HOXA2 [16] was 13 upbm affinity estimate (log intensity, higher = more binding, comparable within an allelic series); in the assay with HOXB6 [17] it was 12.2 upbm affinity estimate (log intensity, higher = more binding, comparable within an allelic series).
